This is a sample that favours compounds with a hit; in the whole collection about 2.4% have one here.
M1 ag – human M1 muscarinic receptor agonists, primary screen, Fluo-8 calcium fluorescence, CHO-K1 cells, HTS; actives 0.33% (n = 360,000); CHO-K1 hM1, agonist mode; 0% DMSO, 100% acetylcholine EC100; Muscarinic acetylcholine receptor M1 (Homo sapiens), P11229; activation, % at 3 µM;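 active = activation above the run's mean compound activation plus 3 SD, cut at about 16% in these data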;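 note: peak over basal fluorescence ratio within a 140 s kinetic read after compound addition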
Target sequence (P11229 whole entry, looked up): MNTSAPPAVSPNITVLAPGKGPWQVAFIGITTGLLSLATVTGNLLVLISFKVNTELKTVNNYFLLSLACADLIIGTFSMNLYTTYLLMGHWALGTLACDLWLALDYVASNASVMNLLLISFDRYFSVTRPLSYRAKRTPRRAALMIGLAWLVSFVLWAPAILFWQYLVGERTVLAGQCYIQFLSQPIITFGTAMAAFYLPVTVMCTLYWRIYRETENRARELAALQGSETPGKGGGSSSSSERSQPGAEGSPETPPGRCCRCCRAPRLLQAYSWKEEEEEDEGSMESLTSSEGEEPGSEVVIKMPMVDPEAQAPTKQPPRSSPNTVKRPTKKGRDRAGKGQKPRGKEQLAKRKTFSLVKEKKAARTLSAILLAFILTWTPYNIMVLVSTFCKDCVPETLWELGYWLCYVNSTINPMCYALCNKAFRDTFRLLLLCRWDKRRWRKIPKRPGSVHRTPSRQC
CHRM1 antagonist – human M1 muscarinic receptor antagonists, primary screen, CHO-K1 cells, Fluo-8 calcium fluorescence, 1536-well; CHO-K1 hM1, ACh EC80 antagonist; inhibition, % at 3 µM; Muscarinic acetylcholine receptor M1 (Homo sapiens), P11229; AID 588852, 2011; actives 1.3% (n = 360,000);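 active = percent inhibition above its own plate's cutoff, namely the mean of that plate's compound wells plus 3 SD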;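 note: peak over basal fluorescence ratio during 140 s after agonist addition; 0% = ACh EC80 plus DMSO and 100% = DMSO alone without agonist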
CHO-K1 Ca ag – counter-screen for M1 agonists: effect in parental CHO-K1 cells. Fluo-8 calcium fluorescence; scaled to maximal ATP response, vehicle zero. activation, % at 3 µM. actives 0.48% (n = 360,000); in the data active = activation above about 15%;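 note: untransfected CHO-K1 host cells lacking M1 receptor as counterscreen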
CHO-K1 Ca antag – nonselective inhibitor or artifact in parental CHO-K1 cells; AID 602250; ATP-induced calcium, Fluo-8 fluorescence; actives 0.6% (n = 360,000); inhibition, % at 3 µM;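 active = inhibition above a per-plate cutoff, the plate's mean sample inhibition plus 3 SD, cut at about 24% in these data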;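 note: 0% = DMSO plus EC80 ATP and 100% = DMSO alone without ATP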
CHO-K1 Ca PAM – nonselective calcium activators in parental CHO-K1 cells, primary screen, counter-screen for M1 PAM project, cell-based, Fluo-8 calcium fluorescence, full deck, 1536-well; activation, % at 3 µM; AID 602247, 2012; ATP EC20; 0% at ATP EC20, 100% at ATP max; actives 0.02% (n = 360,000);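 active = activation above the run cutoff, the mean activation of all test compounds plus 3 SD, cut at about 40% in these data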;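 note: peak over basal fluorescence ratio in a 140 s read after ATP addition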
M1 PAM – human M1 muscarinic receptor positive allosteric modulators, primary screen, CHO-K1 cells, Fluo-8 calcium fluorescence, 1536-well | Muscarinic acetylcholine receptor M1 (Homo sapiens), P11229 | CHO-K1 hM1, ACh EC20; 0% = ACh EC20, 100% = maximal ACh | activation, % at 3 µM | actives 0.088% (n = 360,000) | AID 588819, 2011; in the data active = activation above about 19%, passing the limit was not always enough
* hit, by the source's call; . = not tested or not shown.

SMILES	M1 ag	CHRM1 antagonist	CHO-K1 Ca ag	CHO-K1 Ca antag	CHO-K1 Ca PAM	M1 PAM
CCOC(=O)[C@]12CCC=C1N(CCC1=CCCCC1)C(=O)[C@H](CC(=O)N1CCOCC1)C2	.	.	0	-7	12	.
COc1cc(/C=N\NC(=O)c2ccc(-c3ccccc3)cc2)cc(Br)c1O	-3	-7	0	-1	-2	10
COc1ccc(C(=O)N2CCCC(Nc3ccc(F)cc3)C2)c(OC)c1 (configuration not stated)	-2	-4	0	3	-12	4
CC(C)Oc1ccc(C(=O)NCC(=O)N2CCN(S(=O)(=O)/C=C/c3ccccc3)CC2)cc1	-3	-4	0	-9	-11	7
CC1=CC(C)(C)N(C(=O)CNC2CCCC2)c2cc(C)ccc21	-7	99*	0	-16	9	-23
CCN1CCCC(Sc2nc3c([nH]2)c(=S)n(C)c(=O)n3C)C1 (configuration not stated)	-8	-12	16*	4	5	4
COc1ccc(Nc2ncnc3ccccc23)c(OC)c1	-3	3	0	-4	16	0
C=CCOn1c(=O)c(-c2ccc(Cl)cc2)[n+]([O-])c2ccccc21	-3	-15	1	-5	-3	13
COc1ccc(CNC(=O)COC(=O)CN2C(=O)C3CC=CCC3C2=O)cc1 (configuration not stated)	3	-24	0	2	-5	26*
COc1ccc(S(=O)(=O)N2CCCCC2)cc1NC(=O)CN(C)C1CCCCC1	-7	-16	3	-13	20	8
Cc1ccc(S(=O)(=O)NN=C(c2ccccc2)c2cccs2)cc1	-9	-10	0	-14	16	4
CCc1nonc1NC(=O)c1oc2ccc(C)cc2c1C	-5	45*	0	1	-6	-9
CCOC(=O)CN1C(=O)/C(=C/c2c(F)cccc2Cl)Oc2ccccc21	-5	1	-1	-15	-18	1
Nc1ccc(-n2nncc2-c2ccc(Cl)cc2)cc1	-4	-8	17*	3	5	7
CC(Sc1ccccc1)C(=O)NN=C1CCN(C)CC1 (configuration not stated)	-7	-8	0	-2	16	13
O=C(CNc1cccc(S(=O)(=O)N2CCCC2)c1)Nc1cccc(Br)c1	3	8	19*	5	-16	-5
CCN(CC)c1ccc2cc(-c3nnc(-c4ccccc4)o3)c(=O)oc2c1	108*	15*	28*	23	4	-20
CN(C)c1ccc(/C=N/Nc2nncc3ccccc23)cc1	-7	3	1	-3	14	-1
O=S(=O)(/N=C(/c1ccccc1)N1CCOCC1)c1ccc(F)cc1F	-2	-10	0	-3	0	8
COc1ccc(-c2csc(Nc3ccc(S(=O)(=O)Nc4cc(C)on4)cc3)n2)cc1C	-5	46*	-1	-9	1	-4
CCCCN(c1ccccc1)S(=O)(=O)c1cccc(C(=O)Nc2c(C)n(C)n(-c3ccccc3)c2=O)c1	-9	-18	-1	-7	8	24
CCOC(=O)N1CCC(NCCNC(=O)c2cccc(F)c2)CC1	66*	64*	0	-21	6	-33
C[C@@H]1CN([C@@H](C)CO)C(=O)CCCn2cc(nn2)CO[C@H]1CN(C)S(=O)(=O)c1ccc(-c2ccccc2)cc1	-5	-5	0	-10	21	2
COc1ccccc1N(C)S(=O)(=O)c1ccc(C(=O)Nc2cccc(S(=O)(=O)N3CCOCC3)c2)cc1	-4	38*	8	5	3	-22
O=c1nc2ccccc2c(NS(=O)(=O)c2ccccc2)n1-c1ccccc1	-1	-7	0	2	-3	8
SMILES	M1 ag	CHRM1 antagonist	CHO-K1 Ca ag	CHO-K1 Ca antag	CHO-K1 Ca PAM	M1 PAM
CCOC(=O)CN(C(=O)c1snc(C(N)=O)c1N)C(C(=O)NC1CCCCC1)c1ccc(F)cc1 (configuration not stated)	0	-9	1	-5	3	12
CN(C)CC/C=C1/c2ccccc2Sc2c(O)cc(Cl)cc21	-10	97*	2	4	0	-31
CCc1cccc(OCCOC(=O)CNS(=O)(=O)c2ccc(NC(C)=O)cc2)c1	0	8	2	-1	-21	-5
CCN1CCN(c2ccc(N3CCN(S(=O)(=O)c4cc([N+](=O)[O-])ccc4C)CC3)nn2)CC1	-8	40*	0	0	5	-26
CCN(CC)CC#CCC(C)(c1ccccc1)c1ccccc1	-5	72*	8	-7	20	-21
CCc1cc(=O)oc2cc(C)cc(OC(C)C(=O)NC3CCN(Cc4ccccc4)CC3)c12 (configuration not stated)	23*	12	0	-12	-5	-7
CN(c1ccccc1)S(=O)(=O)c1ccc(C(=O)Nc2cccc(S(=O)(=O)N3CCOCC3)c2)cc1	-4	22	4	13	-9	-16
C[C@@]12C(=O)Nc3ccc(Cl)cc3C(=O)N1[C@H]1c3ccccc3OC[C@@H]1[C@@H]2c1ccccc1	-3	33*	0	-12	11	-15
CC1(C)CC(=O)C(C=Nc2ccccc2Sc2ccccc2)=C(O)C1	-6	63*	0	-3	1	-26
CCOC(=O)/C=C1\SCC(=O)N1CC(=O)NC12CC3CC(CC(C3)C1)C2	-2	18	0	24*	-6	-9
COc1ccccc1Cn1c(C)c(C(=O)NCc2cccc(C)c2)sc1=O	-8	1	0	22	0	3
S=c1[nH]nc(COc2ccccc2)n1Cc1ccccc1	-7	0	5	-1	17	-6
Cc1cc(C)c(C#N)c(SCC(O)COc2ccc(Br)cc2)n1 (configuration not stated)	-10	61*	4	-3	-5	-33
Cc1c(C(=O)N(C)C2CCCCC2)sc2ncnc(N3CCN(c4ccccc4)CC3)c12	-5	4	1	-17	19	-3
